Bioassay records from PubChem.
Rows were chosen to be rich in hits. Some 2.2% of all compounds tested hit in one or more screens of this group.
FMDV antiviral: antivirals against foot and mouth disease virus; Potency, µM (doses to about 57.9 µM), for inactives: at the highest dose activity change, negative = inhibition, usual class: inhibitors; FMDV antiviral cell-based qHTS; AID 1159524; hit rate 1.2% among 410,000; calls by dose curve; tested in HEK293T cells; note: read-out not given here; nearly all actives have a fitted effect of over 45% in size
Vaccinia mCherry: inhibitors of vaccinia virus infection (mCherry reporter signal); Potency, µM (titrated, usually from 36.5 µM), inactives show at the top dose activity change, negative = inhibition, most hits filed as inhibitors; Vaccinia virus mCherry reporter infection, fluorescence; hit rate 0.63% among 310,000; AID 720579; calls by dose curve; tested in A549 cells; note: nearly all actives have a fitted effect of over 35% in size
Vaccinia Venus: inhibitors of vaccinia virus (Venus reporter). Vaccinia virus Venus reporter expression, fluorescence. Potency, µM (highest dose often 36.5 µM), for the others: top-dose activity change, negative = inhibition, usual class: inhibitors. hit rate 0.46% among 330,000. AID 720580; calls by dose curve; tested in A549 cells; note: nearly all actives have a fitted effect of over 30% in size
Giardia FBPA inh: Giardia lamblia aldolase inhibition; A8B2U2; purified Giardia FBPA; Potency, µM (top dose mostly 59.6 µM), inactives show at the top dose activity, negative = inhibition, actives largely listed as inhibitors; hit rate 0.71% among 290,000; active = well fitted inhibition curve with a large enough effect; inconclusive = small, poorly fitted or top-dose-only effect, or effect the other way; note: nearly all actives have a fitted effect of over 55% in size
Target sequence (A8B2U2 whole entry, looked up): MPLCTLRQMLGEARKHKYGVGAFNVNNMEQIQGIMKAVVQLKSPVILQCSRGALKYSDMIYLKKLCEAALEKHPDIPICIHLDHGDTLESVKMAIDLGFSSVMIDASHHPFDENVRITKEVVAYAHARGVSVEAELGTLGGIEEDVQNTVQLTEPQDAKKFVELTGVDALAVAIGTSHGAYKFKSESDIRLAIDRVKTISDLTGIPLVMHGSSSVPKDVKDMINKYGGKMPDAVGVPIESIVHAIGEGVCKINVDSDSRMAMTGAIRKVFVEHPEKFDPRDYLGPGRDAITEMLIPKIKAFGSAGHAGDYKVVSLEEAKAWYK
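40 nM FBPA preincubated 10 min at RT with compound (up to 57.5 uM final), then substrate plus GAPDH/TPI/NAD/arsenate coupling and diaphorase/resazurin added. Fluorescence read after 20 min at RT, 525/598 nm.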
An asterisk follows results filed as active; i = inactive; ? = inconclusive; / = no result shown; [ ] = dose if it differs, or a comment. % is set by controls: 0 for no effect and ±100 for the full control effect; potency is the fitted concentration of half-maximal effect.

SMILES	FMDV antiviral	Vaccinia mCherry	Vaccinia Venus	Giardia FBPA inh
C=CCSc1ncnc2c1oc1nc3c(cc12)COC(C)(C)C3	59%	i	6%	-1%
Cc1ccc2nc(CS)[nH]c2c1	/	25%	7%	/
COC(=O)C1C(O)CC[C@H]2CN3CCc4c([nH]c5ccccc45)C3C[C@H]12 (stereo partly drawn)	4%	-13%	-2%	?
CC(NC(=O)C1CC1)c1nnc2n1CCN(Cc1cccc(F)c1F)CC2 (stereo not drawn)	-1%	-16%	-13%	/
O=C(O)c1cccc(N/N=C/c2ccc(-c3ccccc3)cc2)c1	14µM*	-27%	-16%	3%
NC(=S)N/N=C\c1ccccc1OCc1ccccc1	-18%	?	2.5µM*	-14%
C#CCOCCOCCOCCNc1nc(N2CCN(C(=O)CCCCCCCCCCNC(=O)Cn3cc(C[C@@H](C)O)nn3)CC2)nc(N2CCN(C(=O)CCCCCCCCCCNC(=O)[C@H](CCCCN)n3cc(CCCC(=O)O)nn3)CC2)n1	-6%	i	-6%	/
O=C(Nc1nc2ccccc2[nH]1)c1ccccc1F	3.2µM*	14%	-20%	-11%
CCn1c(C)c(C(C)=O)c(N2CCN(C(c3ccccc3)c3ccccc3)CC2)nc1=S	32µM*	i	0%	-8%
CCOc1ccc(NC(=O)c2nc(S(=O)(=O)Cc3ccccc3)ncc2Cl)cc1	/	-25%	-25%	/
Cc1cc(C)c(S(=O)(=O)ON2C(=O)c3ccccc3C2=O)cc1C	25µM*	-12%	-1%	-13%
CC(NC(=O)c1cccnc1)c1nnc2n1CCN(Cc1ccc(-c3ccccc3Cl)o1)CC2 (stereo not drawn)	11%	i	-16%	/
Cc1nc2scc(-c3ccccc3)c2c(=O)n1N=C1C=CC(=O)C=C1	28µM*	-15%	-7%	-1%
N[C@H](C(=O)O)[C@@H]1CC(Cl)=NO1	-17%	2µM*	?	/
Cc1cc(N(C)C)c(C)cc1/C=C/c1ccnc2ccccc12	/	-26%	12%	/
CCc1ccc(NC(=O)C(=O)NCCc2csc(-c3ccc(C(F)(F)F)cc3)n2)cc1	2%	-1%	-2%	/
CN1CCN(S(=O)(=O)c2cnc(Cl)c(Br)c2)CC1	-12%	13µM*	?	5%
COc1cccc(-c2cn3nc4c(nc3n2)CCCC4)c1	-85%	/	-23%	?
COC(=O)[C@@H]1CCCN1Cc1ccc2c(c1)CN(Cc1ccccc1F)CCO2	-3%	-10%	3%	/
COc1ccc(C(=O)C(CN2CCOCC2)c2ccccc2)cc1 (stereo not drawn)	11µM*	10µM*	10µM*	-9%
COc1cc2c(cc1CC=C(C)C)C(=O)C[C@@H](c1ccc(O)cc1)O2	/	/	/	-3%
Cc1c(C(=O)OCc2nc3scc(-c4ccccc4)c3c(=O)[nH]2)cccc1[N+](=O)[O-]	14µM*	-25%	-19%	3%
Cc1nc2ccccc2n1/N=C/c1ccc([N+](=O)[O-])o1	/	7.9µM*	11µM*	/
O=C(NCCN1CCOCC1)c1cnn(-c2ncc3c(n2)-c2ccccc2CC3)c1C1CC1	-2%	-12%	-8%	/
Cc1oc2c(c1C(=O)NCc1cccnc1)C(=O)c1ccccc1C2=O	3.2µM*	?	0.56µM*	?
SMILES	FMDV antiviral	Vaccinia mCherry	Vaccinia Venus	Giardia FBPA inh
COc1ccc(OCCn2c(=N)n(CCO)c3ccccc32)cc1	-27%	-20%	-8%	0%
CNC(=O)Oc1ccc2c(c1)[C@@]1(C)CCN(C)C1N2C (stereo partly drawn)	6%	-16%	?	6%
CCCCNc1c(-c2cccc(-c3ccc(OC)cc3)c2)nc2ccc(C)cn12	28µM*	13µM*	?	/
CC1=NNC(=O)/C1=C\c1cn(-c2ccccc2)nc1-c1cccs1	10µM*	/	/	-12%
CC(C)Cc1nn2c(=O)cc(COC(=O)c3cccc(NC(=O)c4cccs4)c3)nc2s1	-1%	i	-13%	/
Cc1ccccc1Nc1nc(N)nc(CSc2nc3ccccc3c(=O)n2C)n1	16µM*	/	-16%	3%
CCCn1c(CN(C)Cc2ccccc2)nc2c1c(=O)n(C)c(=O)n2C	7.9µM*	/	/	2%
Fc1cccc(Cl)c1/C=N/Nc1ccccn1	57%	i	-7%	4%
CC(=O)c1c(C)[nH]c(C(=O)OCC(=O)N2CCN(S(=O)(=O)c3ccc(C)cc3C)CC2)c1C	20µM*	-11%	?	-5%
COC(=O)[C@]12OC[C@]34C([C@@H](O)[C@@H]1O)[C@]1(C)CC(=O)C(O)=C(C)[C@@H]1C[C@H]3OC(=O)[C@H](O)[C@@H]24 (stereo partly drawn)	?	?	0.89µM*	1%
CC(=O)Nc1cc(NC(C)=O)cc(-c2nc3ccccc3[nH]2)c1	40µM*	?	-3%	-4%
C[C@H]1Cc2c(COc3ccccc3)nc3c(c2CO1)CN(C(=O)Cc1cccs1)CC3	/	/	/	6%[12.9 µM]
COc1cc(/C=N/O)ccc1OCc1ccc(C(=O)O)cc1	4.5µM*	-7%	0%	12%
COCCNc1nc(-c2ccccc2Cl)nc2ccccc12	-19%	/	/	0%
Cc1ccc(F)c(C2C3C=CCC(c4ccccc4)C3C(=O)N2Cc2ccccc2)c1 (stereo not drawn)	/	/	/	-2%
O=[N+]([O-])c1ccc(S(=O)Cc2ccccc2)c([N+](=O)[O-])c1 (stereo not drawn)	14µM*	-6%	-16%	/
Oc1cccc2c(NC(=S)Nc3ccc(SC(F)F)cc3)cccc12	13µM*	/	/	1.8µM*
COc1cccc(-c2nc3cc(SC)ccc3cc2CN(C(=O)c2csc(C)n2)C2CC2)c1	28µM*	-7%	12%	/
O=S(=O)(c1ccccc1F)N1CCN(c2nc(-c3cccs3)nc3ccccc23)CC1	/	-6%	-18%	/
Cc1cn2cc(CNC(=O)CN3Cc4ccccc4OC(c4ccccc4F)C3)nc2s1 (stereo not drawn)	4%	-25%	-16%	/
COCC(=O)Nc1cc(C(=O)NC2CCCc3ccccc32)c2c(c1)nc(-c1ccncc1)n2C (stereo not drawn)	-8%	-14%	-8%	/
Cn1nc(-c2ccc(OCC(=O)N3CCN(Cc4ccccc4)CC3)cc2)c2ccccc2c1=O	16µM*	-14%	?	11%
CCCCC/C=C\C\C=C/C=C/C=C/[C@@H](SCC(N)C(=O)NCC(=O)O)[C@@H](O)CCCC(=O)O (stereo partly drawn)	/	/	/	1%
O=[N+]([O-])c1ccc(COc2ccc(-c3[nH]ncc3-c3ccc(Cl)cc3)c(O)c2)cc1	32µM*	-22%	?	15%
COc1ccc(-c2cn[nH]c2-c2ccc(OCc3ccccc3F)cc2O)cc1OC	?	?	?	-7%
